Source: PubChem BioAssay
Mito fusion yeast: inhibitors of mitochondrial division or activators of mitochondrial fusion; S. cerevisiae fusion-defective mutant growth rescue, CellTiterGlo 48 h; Potency, µM (highest dose often 46.1 µM), without a hit: at the highest dose growth rescue (activation), hits mostly activators; 320,000 compounds, 0.23% hits; AID 485298; note: % of control where 0% means no effect; nearly all actives have a fitted effect of over 45% in size
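Growth-rescue viability read-out: after 48 h at the non-permissive 37C in glycerol/ethanol YPEG, yeast mitochondrial fusion mutants are measured by CellTiterGlo luminescence; compounds (23 nl pinned per well) restoring growth score as division inhibitors or fusion activators.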
A549 tox-1: kills or reduces viability of A549 cells in Nrf2 counter-screen; 390,000 compounds, 0.16% hits; A549 ARE-Fluc cells, CellTiter-Fluor viability, 18-24 h; Potency, µM (series often up to 46 µM), inactives show at the highest dose activity change, negative = cytotoxicity, most hits filed as inhibitors; AID 504648; note: % is set by controls: 0 for no effect and ±100 for the full control effect
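A549 ARE-Fluc cells in 5% FBS OPTI-MEM, 5000 cells/well, rested 2 h then exposed to compounds in concentration-response for 18-24 h at 37 °C. Viability by CellTiter-Fluor fluorescence (Ex 405/Em 525) after 30 min; luciferase luminescence (BugLite, 15 min, RT) read afterwards.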
Nrf2 inh: Nrf2 pathway inhibition; A549 ARE-Fluc reporter, luciferase luminescence, 18-24 h; Potency, µM (top dose mostly 46 µM), inactives show at the highest dose activity change, negative = inhibition, hits mostly inhibitors; 360,000 compounds, 2.1% hits; note: % is set by controls: 0 for no effect and ±100 for the full control effect; nearly all actives have a fitted effect of over 60% in size
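Concentration-response testing used A549 ARE_Fluc cells at 5000 cells/well. Following an 18-24 h compound incubation, viability was read by fluorescence (Ex 405/Em 525) and luciferase output by luminescence.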
IDH1 R132H inh: inhibitors of human mutant IDH1 R132H | IDH1-R132H enzyme, NADPH consumption, diaphorase/resazurin fluorescence | Potency, µM (highest dose often 76.6 µM), without a hit: at the highest dose activity change, negative = inhibition, usual class: inhibitors | O75874 | AID 602179 | 390,000 compounds, 0.093% hits; note: % is set by controls: 0 for no effect and ±100 for the full control effect; nearly all actives have a fitted effect of over 65% in size
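IDH1-R132H (0.5 ug/mL) preincubated 30 min with compound, then NADPH (0.016 mM) and alpha-KG (2 mM) added; 80 min at RT, pH 7.5. Remaining NADPH coupled via diaphorase/resazurin to fluorescence (540/590 nm); concentration-response curves normalized to no-enzyme control.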
TrxR1 substrate: is turned over as a substrate by rat TrxR1; purified TrxR1 substrate turnover, NADPH consumption readout; O89049; 390,000 compounds, 0.01% hits; Potency, µM (highest dose often 114 µM), for inactives: at the top dose activity change, negative = substrate turnover; AID 588456; note: % is set by controls: 0 for no effect and ±100 for the full control effect; nearly all actives have a fitted effect of over 50% in size
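Rat TrxR1, dispensed at 90 nM, was prereduced with 400 uM NADPH (final) for 5 min at ~22 deg C, then incubated with compound 15 min before 400 uM selenite. A first-read NADPH fluorescence drop versus no-compound background flagged substrates.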
rTrxR1 inhibitor: blocks rat thioredoxin reductase 1; O89049; recombinant rTrxR1, NADPH fluorescence consumption, selenite substrate; Potency, µM (top dose mostly 114 µM), without a hit: top-dose activity change, negative = inhibition, most hits filed as inhibitors; 390,000 compounds, 1% hits; AID 588453; note: % is set by controls: 0 for no effect and ±100 for the full control effect; nearly all actives have a fitted effect of over 65% in size
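Rat TrxR1 (90 nM in the dispensed reagent) was pre-reduced with 400 uM NADPH for 5 min at room temperature, then incubated with compound for 15 min. After 400 uM selenite was added, NADPH fluorescence (Ex 340/Em 450 nm) was followed for 8 min.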
FLuc counter 3: firefly luciferase inhibition, Nrf2 hit validation; shares compounds with Nrf2 inh; purified firefly luciferase, luminescence inhibition; Potency, µM (series often up to 57.5 µM), for inactives: at the highest dose activity change, negative = inhibition, usual class: inhibitors; 1,400 compounds, 4% hits; AID 720522; note: % is set by controls: 0 for no effect and ±100 for the full control effect; nearly all actives have a fitted effect of over 65% in size
Target sequence (P08659 whole entry, looked up): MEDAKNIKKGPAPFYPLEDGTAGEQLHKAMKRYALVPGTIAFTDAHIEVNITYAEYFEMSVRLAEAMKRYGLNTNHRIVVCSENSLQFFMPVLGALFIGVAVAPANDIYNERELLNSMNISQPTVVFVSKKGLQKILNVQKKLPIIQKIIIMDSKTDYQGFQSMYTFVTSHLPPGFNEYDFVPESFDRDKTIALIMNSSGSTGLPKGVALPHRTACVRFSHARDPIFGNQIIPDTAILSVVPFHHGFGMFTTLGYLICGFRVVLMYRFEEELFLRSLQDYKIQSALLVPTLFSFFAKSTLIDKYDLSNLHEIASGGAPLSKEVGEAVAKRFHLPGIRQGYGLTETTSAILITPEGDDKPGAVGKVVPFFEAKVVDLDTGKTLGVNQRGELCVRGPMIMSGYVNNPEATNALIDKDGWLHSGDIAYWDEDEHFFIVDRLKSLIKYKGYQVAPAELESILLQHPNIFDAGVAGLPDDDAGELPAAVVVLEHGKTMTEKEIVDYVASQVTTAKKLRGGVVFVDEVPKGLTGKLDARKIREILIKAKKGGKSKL
A549 tox-2: A549 cytotoxicity, Nrf2 inhibitor counterscreen; shares compounds with Nrf2 inh; A549 ARE-Fluc cells, cytotoxicity counterscreen; Potency, µM (titrated, usually from 46.1 µM), without a hit: at the highest dose activity change, negative = cytotoxicity, most hits filed as inhibitors; 1,400 compounds, 2% hits; AID 720523;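 note: cells exposed to compounds for 18 to 24 hours; % is set by controls: 0 for no effect and ±100 for the full control effect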
Nrf2 ARE inh: Nrf2 inhibition confirmed, A549 ARE-luciferase. shares compounds with Nrf2 inh. 1,400 compounds, 74% hits. AID 720524. A549 ARE-firefly luciferase reporter, luminescence. Potency, µM (highest dose often 46.1 µM), for inactives: at the highest dose activity change, negative = inhibition, most hits filed as inhibitors; note: % is set by controls: 0 for no effect and ±100 for the full control effect; nearly all actives have a fitted effect of over 65% in size
Starred values were filed as active, the others as inactive; ? = inconclusive; nt = no result shown; [ ] = another dose, or the depositor's remark. Most compounds without a hit are left out; they make up all but 3.1% or so of the library. Calls come from the whole dose curve; as a rule, active = well fitted curve in the direction sought with a large enough effect; inconclusive = small, poorly fitted or top-dose-only effect, or another doubt; inactive = no such curve, though single readings can be large; an effect the other way counts as inactive or inconclusive. Potency is the fitted concentration of half-maximal effect.

SMILES	Mito fusion yeast	A549 tox-1	Nrf2 inh	IDH1 R132H inh	TrxR1 substrate	rTrxR1 inhibitor	FLuc counter 3	A549 tox-2	Nrf2 ARE inh
Cc1ccc(NC(=O)COC(=O)c2ccccc2OCC(=O)Nc2ccc(Br)cc2)c(C)c1	nt	nt	nt	nt	2%	5%	nt	nt	nt
COc1ccc(OC)c(/C=C/c2cc3ccccc3c[n+]2C)c1	nt	nt	nt	nt	-9%	-5%	-27%	-18%	nt
O=C(COc1ccccc1)Nc1nnc(SCc2cc(=O)n3cc(Cl)ccc3n2)s1	nt	8%	nt	-9%	8%[57.1 µM]	28%[57.1 µM]	nt	nt	nt
COc1ccc(CCN(C)C(=O)Cc2ccc(-c3ccccc3)cc2)cc1OC	10%	-1%	5.8µM*	-9%	-9%	-23%	0%	-2%	18µM*
Cn1c(=O)c2c(-c3ccccc3)n(-c3cccc(C#N)c3)cc2n(C)c1=O	nt	1%	-5%	-10%	-7%	-1%	nt	nt	nt
CCc1ccc(NC(=O)c2nc(S(=O)(=O)Cc3ccccc3)ncc2Cl)cc1	-55%	nt	nt	nt	nt	nt	nt	nt	nt
O=c1c2[nH]c3cc(Br)sc3c2cnn1Cc1ccccc1F	nt	-11%	-11%	nt	nt	nt	nt	nt	nt
CSCCC(NC(=O)CCC(=O)OCC(=O)[C@@]1(O)CCC2[C@@H]3CCC4=CC(=O)C=C[C@]4(C)C3[C@@H](O)C[C@@]21C)C(=O)O (stereo partly specified)	1%	1%	0.21µM*	-10%	1%	29%	-1%	-6%	0.058µM*
CCOC(=O)c1c(Nc2ccc(Cl)cc2)sc(/C=C2\C=Nc3ccccc32)c1O	-1%	-7%[1.84 µM]	1.5µM*	1%	-3%	-6%	-27%	?	4.1µM*
CC(=O)c1c(C)[nH]c(C(=O)OCC(=O)Nc2ccc(Cl)c(S(=O)(=O)N(C)C)c2)c1C	3%	-21%	9.2µM*	-4%	-8%	12%	-2%	-15%	9.2µM*
COc1ccc(/C=N/NS(=O)(=O)c2ccc(C)cc2)cc1OC(=O)c1ccc(C)cc1	-3%	-3%	5.2µM*	-2%	-5%	7%[57.1 µM]	1%	2%	nt
Cc1cc(=O)n(Cc2cccc(Br)c2)c2c1c(C)nn2-c1ccccc1	nt	15%	43%	-11%	7%[57.1 µM]	18%[57.1 µM]	nt	nt	nt
CCCCCc1ccc(OCCOCCn2c[n+](C)c3ccccc32)c(CCCCC)c1	-3%	-25%	7.3µM*	6%	2%	1%	-1%	?	nt
Fc1ccc(Cn2cccc2C2=NC(c3ccccc3)CO2)cc1 (stereo unspecified)	21%	-2%	1%	3%	-10%	-1%	nt	nt	nt
Cc1ccccc1Cn1c(=O)n(Cc2ccc(Cl)cc2)c(=O)c2cccnc21	nt	11%	1%	-10%	93%	192%	nt	nt	nt
CN(C)c1ccc(C=O)c(O)c1	nt	nt	nt	nt	-21%	-24%	nt	nt	nt
CCOC(=O)N1CCC(NC(=O)c2cc(C(=O)Nc3cccc(C(F)(F)F)c3)ccc2CO)CC1	-8%	?	5.8µM*	-4%	-6%	-13%	2%	-9%	16µM*
Cc1cc(C)c(CN2CCN(C(=O)Cn3cnc4c(NCc5ccccc5)ncnc43)CC2)c(C)c1	nt	-8%	3.7µM*	-2%	-3%	-8%	1%	?	0.65µM*
CC(C)n1cc(/C=C/c2cc[n+](C)cc2)c2ccccc21	-3%	?	2.3µM*	3%	-8%	-9%	2%	?	6.5µM*
CCc1nc(C)cn1S(=O)(=O)c1ccc(Cl)c(Cl)c1OC	nt	0%	5.8µM*	13%	-5%	5%	0%	-1%	5.8µM*
Cc1cc(N(C)C)cc(C)c1/C=C/c1cc[n+](C)c2ccccc12	nt	nt	nt	nt	12%	10%	-12%	-22%	nt
COc1ccc(CCN2C(=O)CSC2c2ccc(OC)c(OC)c2)cc1OC (stereo unspecified)	-1%	2%	?	-11%	1%	8%	nt	nt	nt
CCOC(=O)c1cccc(NC(=O)NCc2cccn2Cc2ccccc2)c1	nt	2%	?	20%	-7%[57.1 µM]	7%[57.1 µM]	nt	nt	nt
NC(=O)c1ccccc1OCC(=O)N1CCC(Cc2ccccc2)CC1	4%	-18%	5.2µM*	-11%	-2%	9%	-14%	-1%	8.2µM*
Cc1ccc(NC(=O)Cn2ncc(Cl)c(Cl)c2=O)cc1S(=O)(=O)N1CCCCC1	-3%	-1%	-25%	-9%	-2%	?	nt	nt	nt
SMILES	Mito fusion yeast	A549 tox-1	Nrf2 inh	IDH1 R132H inh	TrxR1 substrate	rTrxR1 inhibitor	FLuc counter 3	A549 tox-2	Nrf2 ARE inh
CCCn1c(NC(=O)c2cccc(S(=O)(=O)N3CCCC3)c2)nc2ccccc21	17%	?	7.3µM*	0%	34%	22%	-13%	?	7.3µM*
COc1ccc(OC)c(C2=Nn3c(nnc3-c3ccc(OC)c(OC)c3)SC2)c1	nt	-4%	?	nt	nt	nt	nt	nt	nt
COc1cc(C)c(Br)cc1S(=O)(=O)NCc1ccncc1	-5%	-6%	3.3µM*	0%	4%[57.1 µM]	20%[57.1 µM]	1%	5%	-32%
COc1cc(OC)c(/C=C/c2cc[n+](C)c3ccccc23)c(OC)c1	nt	nt	nt	nt	-10%	-4%	0%	-28%	3.7µM*
CC(Sc1nc2ccccc2c(=O)n1C)C(=O)Nc1ccc2c(c1)OCCO2 (stereo unspecified)	0%	-13%	5.2µM*	3%	2%	23%	-1%	3%	?
COc1ccc(C(=O)NC(c2ccccc2Cl)c2cc(Cl)c3cccnc3c2O)cc1 (stereo unspecified)	nt	?	4.1µM*	-8%	1%	22%	-1%	-27%	4.6µM*
CCN1/C(=C/c2cc[n+](C)cc2)C=Cc2cc(C)ccc21	3%	?	3.7µM*	7%	-8%	-28%	-18%	10µM*	1.3µM*
